Screening data (PubChem BioAssay)
Sampled rows, rich in hits. Any-hit rate of the full collection: about 7.3%.
ELG1 genotoxic: induces genotoxicity in HEK293T cells with luciferase-tagged ELG1; HEK293T ELG1-luciferase reporter, luminescence, 16 h; actives 1.3% (n = 330,000); Potency, µM (doses to about 46 µM), actives largely listed as activators; further: nearly all actives have a fitted effect of over 60% in size
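Luminescence read-out: rising ELG1-luciferase signal, reflecting elevated ELG1 protein under genetic stress, flags genotoxic compounds. Cells were treated for 16 hr at 37 °C before ONE-Glo detection.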
NPC1 prom act: NPC1 promoter activation. Huh7 NPC1 promoter luciferase reporter, 24 h. Potency, µM (series often up to 9.22 µM), usual class: activators. actives 2.4% (n = 320,000). AID 485313; further: nearly all actives have a fitted effect of over 60% in size
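Compounds in DMSO were transferred onto Huh7 NPC1-luciferase reporter cells pre-incubated 2 h; after 24 h at 37 °C, Amplite reagent was dispensed and luminescence recorded 10 min later.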
KinaseGlo FLuc: counter-screen: inhibitors of Kinase-Glo firefly luciferase | Q27757 | Kinase-Glo luciferase, ATP luminescence, 8 min | Potency, µM (highest dose often 38.3 µM), hits mostly inhibitors | actives 0.28% (n = 200,000); further: nearly all actives have a fitted effect of over 60% in size
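Inhibition of Kinase-Glo luciferase light generation was assessed at 10 uM ATP in pH 7.2 imidazole buffer, with luminescence measured after eight minutes at ambient temperature.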
FLuc modulator: firefly luciferase modulation, counter-screen for miR-21 project. P08659. purified FLuc, Km substrates, luminescence inhibition. Potency, µM (doses to about 57.5 µM), most hits filed as inhibitors. actives 6.9% (n = 360,000). AID 588342; further: nearly all actives have a fitted effect of over 55% in size
Target sequence (P08659 whole entry, looked up): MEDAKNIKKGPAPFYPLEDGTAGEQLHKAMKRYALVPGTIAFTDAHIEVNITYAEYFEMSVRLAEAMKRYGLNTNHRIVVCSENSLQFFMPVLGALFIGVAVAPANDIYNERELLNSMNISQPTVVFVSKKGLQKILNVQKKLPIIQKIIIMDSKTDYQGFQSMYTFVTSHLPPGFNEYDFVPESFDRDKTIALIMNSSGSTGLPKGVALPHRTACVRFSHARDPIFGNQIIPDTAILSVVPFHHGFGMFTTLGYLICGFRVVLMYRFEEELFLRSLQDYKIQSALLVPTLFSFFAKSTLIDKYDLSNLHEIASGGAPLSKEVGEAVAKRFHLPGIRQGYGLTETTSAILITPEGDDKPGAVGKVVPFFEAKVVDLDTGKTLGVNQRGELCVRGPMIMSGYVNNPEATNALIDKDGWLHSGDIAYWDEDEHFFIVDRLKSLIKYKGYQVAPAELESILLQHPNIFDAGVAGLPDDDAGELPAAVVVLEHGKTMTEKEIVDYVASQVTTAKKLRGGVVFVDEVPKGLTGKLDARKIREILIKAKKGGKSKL
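Purified P. pyralis luciferase (10nM final) with 10uM D-luciferin and 10uM ATP (Km levels) in 50mM Tris acetate pH 7.5, 10mM Mg acetate, 0.01% Tween-20, 0.05% BSA; qHTS 6-point titration, ~60 µM downward; luminescence read.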
Rab9 prom act: Rab9 promoter activation | Huh7 Rab9 promoter-luciferase reporter, luminescence, 24 h | Potency, µM (highest dose often 9.22 µM), most hits filed as activators | actives 2.8% (n = 320,000); further: nearly all actives have a fitted effect of over 60% in size
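Promoter activation is measured as luciferase luminescence in Huh7 cells stably transfected with a Rab9 promoter–luciferase construct, following 24 h compound exposure at 37 °C and 10 min reagent incubation at ambient temperature.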
SMN2 splice up: increases expression of the SMN2 splice variant; actives 2.8% (n = 210,000); Potency, µM (titrated, usually from 46.1 µM), actives largely listed as activators; HEK293 SMN2-luciferase splicing reporter, luminescence, 30-36 h; further: nearly all actives have a fitted effect of over 55% in size
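qHTS luciferase splicing reporter: luminescence rises when SMN2 exon 7 is included in transfected HEK293 cells. Compound exposure lasted 30-36 h at 37C, with 4.5 mM final sodium butyrate as control, followed by a ONE-Glo read.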
A number is an active result; 0 = inactive; ? = inconclusive; - = no result given; [ ] = remark or other dose. The call rests on the fitted dose curve; in most records, active means well fitted curve in the direction sought with a large enough effect; inconclusive means small, poorly fitted or top-dose-only effect, or another doubt; inactive means no such curve, though single readings can be large; an effect the other way counts as inactive or inconclusive.

SMILES	ELG1 genotoxic	NPC1 prom act	KinaseGlo FLuc	FLuc modulator	Rab9 prom act	SMN2 splice up
CCOC(=O)c1cnc(SCc2ccc(C)cc2)nc1N	23.1µM	?	0	16.9µM	0	11.2µM
Cc1cccc(C(=O)Nc2sc3c(c2C(=O)Nc2ccccc2)CCC3)c1	-	-	-	?	-	0
COc1ccccc1C(=O)Nc1ccc(C(=O)O)cc1	0	0	0	0	0	0
COc1cccc(COC(=O)c2ccc(-c3nnn(Cc4ccccc4)n3)cc2)c1	-	-	-	0	-	0
CCOc1ccc2[nH]c3c(N4CCN(C(=O)c5ccco5)CC4)ncnc3c2c1	0	0	-	?	0	-
NNS(=O)(=O)c1cc(C(=O)O)cc(C(=O)O)c1	-	-	0[7.66 µM]	-	-	0[9.22 µM]
NC(C(=O)O)[C@H](O)C(=O)O (stereo partly drawn)	-	-	-	-	-	0
O=C(NCCc1ccccc1)Nc1ccc(Cl)cc1	?	2.5µM	0	6.7µM	3.2µM	11µM
Cc1cccc(C2Nc3ccccc3C(=O)N2CCc2ccccc2)n1 (stereo not drawn)	0	0	0	?	0	?
CCn1c(-c2ccccc2O)n[nH]c1=S	0	0	0	0	0	0
COc1cccc(OCc2cc(C(=O)N3CCN(c4ccccc4O)CC3)no2)c1	?	2.82µM	-	12µM	3.16µM	-
O=C(Nc1cccc(-c2ccc(N3CCOCC3)nn2)c1)c1ccc([N+](=O)[O-])cc1	?	3.5µM	-	2.4µM	2.5µM	-
COc1ccc(-c2cc3c(=O)n(CC(=O)NCc4ccc(C)cc4)ncn3n2)cc1	?	0	-	0	0	-
COc1ccc(/C=N/NC(=S)SC)cc1OC	0	0	0	11µM	0	0
Cc1cccc(NC(=O)C(=O)NCC(c2cccnc2)N2CCc3ccccc3C2)c1C (stereo not drawn)	-	-	-	0	-	-
Cc1cc(C)c(OCC(=O)Nc2ccc3c(c2)OCO3)cc1C	?	0	0	0	0	-
Cc1noc(NS(=O)(=O)c2ccc(N/C=C\C(=O)c3cccs3)cc2)c1C	0	0	0	17µM	0	0
Cc1c(NC(=O)C(C)OC(=O)c2cc(-c3cccc4ccccc34)nc3ccccc23)c(=O)n(-c2ccccc2)n1C (stereo not drawn)	0	0	0	0	0	0
COc1ccc(-n2ncc(C(=O)NCc3ccc4c(c3)OCO4)c2C2CCN(C(=O)OC(C)(C)C)CC2)cc1	-	-	-	0	-	-
O=C(COc1ccc(Cl)cc1)Nc1ccccc1C(=O)OCc1cc(=O)n2ccsc2n1	-	-	-	0	-	-
Cc1ccc([N+](=O)[O-])cc1S(=O)(=O)Nc1ccc(-c2ccc(N3CCOCC3)nn2)cc1	0	0	-	?	0	-
Cc1ccc(-c2cc(C(=O)N/N=C/c3c(C)nn(C)c3C)c3ccccc3n2)cc1C	?	0	0	0.6µM	?	?
O=C(Nc1cccc(-c2ccc(N3CCCCC3)nn2)c1)C(F)(F)F	?	0.28µM	-	1.3µM	0.79µM	-
Cc1ccccc1NC(=O)Cn1c(=O)n(Cc2ccc3c(c2)OCO3)c(=O)c2oc3ccccc3c21	-	-	-	0	-	-
O=C(O)c1ccc(/C=C2\CCCc3c2nc2ccccc2c3C(=O)O)cc1	0	0	-	0	0	-
SMILES	ELG1 genotoxic	NPC1 prom act	KinaseGlo FLuc	FLuc modulator	Rab9 prom act	SMN2 splice up
CS(=O)(=O)N1CCN(c2ccc(NC(=O)c3ccc(-c4ccc(Cl)cc4)o3)cc2)CC1	0	0	0	0	0	0
COC(=O)C1=C(C(=O)OC)[C@@H]2Nc3ccccc3[C@@]23C[C@@H](C(=O)OC)N(S(=O)(=O)c2ccc4c(c2)OCCN4C)C3=N1	-	-	0[7.66 µM]	-	-	0[9.22 µM]
c1ccc(-c2nccc(-c3ccc4c(c3)OCO4)n2)cc1	?	?	0	19µM	?	?
COc1ccccc1-c1nc(-c2cccc(C)c2)no1	1.2µM	0.32µM	?	1.2µM	0.11µM	4.5µM
CCCCN(C(=O)CSc1nnc(Nc2ccccc2)s1)c1c(N)n(CCC)c(=O)[nH]c1=O	0	0	0	15µM	0	-
Cn1c(NC(=O)CCC2CCCCC2)cc(=O)n(C)c1=O	3.26µM	3.98µM	0	5.36µM	1.41µM	11.2µM
CC(C)(O)[C@@H]1CCC[N+]2(C)CCCC[C@H]12 (stereo partly drawn)	-	-	0	-	-	0
COc1ccccc1CCNC(=O)Cc1c(C)c2cc(Cl)c(O)cc2oc1=O	-	-	-	0	-	0
COc1ccc(N2CCN(c3ncccc3-c3nc(-c4ccccc4C)no3)CC2)cc1	-	-	-	15µM	-	-
COc1ccc(O)c(C2=Nc3ccccc3N=C(c3ccccc3)C2)c1	0	0	-	0	0	?
c1ccc2c(C3=NNC(=NC4CC4)SC3)c[nH]c2c1	?	?	0	1.51µM	0.631µM	2µM
Cc1cccn2cc(-c3ccccc3)nc12	?	1.6µM	0	3µM	1.8µM	11µM
